Screening results as filed in PubChem.
Sampled rows, rich in hits. Any-hit rate of the full collection: about 3.8%.
S2 tox: Viability Counterscreen for Primary qHTS for Inhibitors of ATXN expression. Potency, µM (titrated, usually from 56.7 µM), usual class: cytotoxic. AID 651635, 2014. 0.49% of 400,000 active. S2 cells (HEK-293 line with an ATXN2-luciferase reporter) viability, CellTiter-Fluor protease fluorescence, 24 h; note: nearly all actives have a fitted effect of over 40% in size
ATXN2 expr inh: Primary qHTS for Inhibitors of ATXN expression; 0.72% of 360,000 active; AID 1745845, 2022; Potency, µM (titrated, usually from 57 µM), inactives show at the top dose activity change, negative = inhibition, usual class: inhibitors; HEK-293 ATXN2-luciferase reporter, luminescence, 24 h; note: % is set by controls: 0 for no effect and ±100 for the full control effect; nearly all actives have a fitted effect of over 55% in size
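ATXN2-luciferase reporter cells (luciferase flanked by upstream and downstream ATXN2 gene portions) were treated 24 h at 37 °C with compounds at up to 57 uM. SteadyGlo luminescence gave expression; GF-AFC fluorescence gave viability.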
TGFb SMAD3 inh: qHTS for Inhibitors of TGF-b; HepG2 CAGA-GFP TGF-b/SMAD3 reporter, GFP fluorescence, 18 h; TGF-beta stimulated, 500 pg/mL final; Potency, µM (top dose mostly 46.1 µM), for inactives: top-dose activity, negative = inhibition, hits mostly inhibitors; 1.2% of 410,000 active; AID 588855, 2011; note: % is set by controls: 0 for no effect and ±100 for the full control effect; nearly all actives have a fitted effect of over 65% in size
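Cell-based qHTS in HEPG2 carrying a CAGA-GFP Smad reporter; compounds added before 500 pg/mL final TGF-beta, 18 h incubation at 37 degrees C, GFP fluorescence quantified per cell by imaging cytometry.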
HT1080 IDH1KD tx: qHTS for induction of synthetic lethality in tumor cells producing 2HG: qHTS for the HT-1080-IDH1KD cell line. HT-1080 IDH1 knockdown viability, ATP luminescence, 48 h. Potency, µM (titrated, usually from 46.1 µM), inactives show at the highest dose activity, negative = toxicity, usual class: cytotoxic. 2% of 360,000 active. AID 686971, 2013;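 note: 0% = DMSO wells and -100% = cell-free medium wells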
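In this qHTS, HT-1080 cells depleted of IDH1 are exposed for 48 h at 37 °C to compound titrations. Toxicity is scored from CellTiter-Glo luminescence, with DMSO as full viability and medium alone as none.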
HepG2 viability: qHTS for Inhibitors of TGF-b: Cytotox Counterscreen; 0.76% of 410,000 active; Potency, µM (doses to about 46.1 µM), for the others: at the highest dose activity change, negative = cytotoxicity, most hits filed as cytotoxic; HepG2 CAGA-GFP viability, ATP luminescence, 18 h; AID 588856, 2011
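CellTiter-Glo luminescence gave cytotoxicity after 18 hours at 37 degrees C. The cells were HepG2 CAGA-GFP in 1% FBS DMEM, stimulated with 500 pg/mL TGF-beta after compound addition. %Activity was normalised to no-cell wells (complete cell-killing) and DMSO (no toxicity), and curves were fitted and classified.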
HT1080NT lethal: qHTS for induction of synthetic lethality in tumor cells producing 2HG: qHTS for the HT-1080-NT fibrosarcoma cell line. HT-1080-NT fibrosarcoma viability, CellTiter-Glo ATP luminescence, 48 h. Potency, µM (top dose mostly 46.1 µM), for the others: top-dose activity, negative = less viability, most hits filed as cytotoxic. 1.6% of 360,000 active;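 note: NT is the 2HG producing partner of a matched IDH1 knockdown line; 0% = DMSO-treated cells and -100% = media-only wells without cells; nearly all actives have a fitted effect of over 55% in size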
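Toxicity toward the 2HG-producing NT line was scored as %Activity, normalised to DMSO and no-cell wells, from CellTiter-Glo luminescence after 48 hours' treatment.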
Active calls of the source: *; i = inactive; ? = inconclusive; . = no result shown; [ ] = remark or other dose. Calls come from the whole dose curve; as a rule, active = well fitted curve in the direction sought with a large enough effect; inconclusive = small, poorly fitted or top-dose-only effect, or another doubt; inactive = no such curve, though single readings can be large; an effect the other way counts as inactive or inconclusive. Potency is the fitted concentration of half-maximal effect.

SMILES	S2 tox	ATXN2 expr inh	TGFb SMAD3 inh	HT1080 IDH1KD tx	HepG2 viability	HT1080NT lethal
O=C(CCC1N=C2c3ccccc3N=C(SCc3ccccc3F)N2C1=O)NC1CCCCC1 (stereo not drawn)	.	.	?	.	-44%	.
CC(=O)c1cccc(NC(=O)C2Cc3c(-c4ccc5c(c4)OCO5)ccnc3O2)c1 (stereo not drawn)	?	?	5%	-25%	-39%	-5%
O=C1Nc2ccccc2C1(c1ccc(O)cc1)c1ccc(O)cc1	i	18%	.	.	.	.
CC(C)CCOP(=O)(c1ccc(N(C)C)cc1)C(Nc1ccccc1)c1ccc(N(C)C)cc1 (stereo not drawn)	i	.	?	-23%	-24%	-9%
CC(=O)c1cccc(NS(=O)(=O)c2ccc3[nH]c4c(c3c2)CCCCCC4)c1	?	-30%	?	.	-82%	.
O=S1(=O)C=C(Sc2nnc(-c3ccccc3)o2)c2ccccc21	.	10µM*	10µM*	1.3µM*	14µM*	2.8µM*
CCCCOC(=O)c1ccc(NC(=O)CSc2nc3c(c(=O)[nH]2)CCC3)cc1	i	12%	-3%	.	-2%	.
Nc1c(C(=O)NCc2ccc3c(c2)OCO3)c2nc3ccccc3nc2n1CCCN1CCOCC1	i	?	?	7%[9.24 µM]	11µM*	?
CCS(=O)(=O)c1ccc(OC)c(C(=O)OC)c1	i	12%	.	.	.	.
COc1cccc(-c2ccc(NC(=O)C3CCCN(Cc4cnn(C)c4C)C3)cc2)c1 (stereo not drawn)	i	-9%	-3%	?	-23%	?
CC(C)(O)CC[C@@H](O)[C@](C)(O)[C@H]1CC[C@@]2(O)C3=CC(=O)[C@@H]4C[C@@H](O)[C@@H](O)C[C@]4(C)C3CC[C@]12C (stereo partly drawn)	i	9%	8%	7%	12%	4%
COc1cc2c(cc1OC)C(C)N(C(=O)Nc1ccc(F)cc1)CC2 (stereo not drawn)	?	.	5%	?	0%	?
O=C(Nc1ccc(NC(=O)c2ccco2)nc1)c1ccco1	i	.	-6%	-12%	-31%	-25%
COc1cc2c(cc1NC(=S)Nc1cccc(C)c1)oc1ccccc12	i	-2%	-1%	?	-25%	10µM*
Cc1noc(Cn2c(=O)c3ccccc3n(CC(=O)Nc3ccc(C(C)C)cc3)c2=O)n1	.	.	?	.	-52%	.
O=[N+]([O-])c1ccc(NN=Cc2ccc(O)cc2O)nc1	i	?	2%	3.3µM*	-13%	?
Cc1cccc(C(=O)NNC2=C(C(=O)C(F)(F)F)CCC2)c1O	i	?	?	21µM*	-44%	21µM*
O=C(Nc1cccc(S(=O)(=O)NC2=NCCC2)c1)c1cc(-c2ccco2)nc2ccccc12	i	0%	-29%	-16%	6%	-1%
CC(C)=C[C@H]1C[C@H](C)[C@H]2CC[C@H](C)c3c(O[C@@H]4OC[C@@H](O)[C@H](O)C4O)c(O)c(C)c1c32 (stereo partly drawn)	?	?	?	?	22µM*	?
Cc1cc(-c2ccccc2)nc(N/N=C/c2ccccc2)n1	i	?	?	-7%	-46%	0%
Cc1cccc2c1NC(=O)C2(c1ccc(O)cc1)c1ccc(O)cc1	i	8%	14%	0.0082µM*	-1%	0.0082µM*
CCCC1C(=O)Nc2ccccc2N1C(=O)c1ccc(C(C)(C)C)cc1 (stereo not drawn)	i	-14%	?	?	-89%	9.2µM*
Cc1ccc(NC(=O)c2cc(S(=O)(=O)NC3CCCCCC3)ccc2F)cc1F	?	-28%	?	.	13µM*	.
O=C(CSc1ncnc2nc[nH]c12)c1ccc2ccccc2c1	i	15%	-3%	?	-32%	23µM*
CNC(=O)c1c(I)c(NC(C)=O)c(I)c(C(=O)O)c1I	i	11%	.	.	.	.
SMILES	S2 tox	ATXN2 expr inh	TGFb SMAD3 inh	HT1080 IDH1KD tx	HepG2 viability	HT1080NT lethal
N#CC(C#N)=NNc1ccc(S(=O)(=O)N2CCCCC2)cc1	?	-13%	7.9µM*	-9%	-44%	-4%
CCC(CO)Oc1cc(NCc2ccc(Cl)cc2)c2ncn(C(C)C)c2c1 (stereo not drawn)	?	?	?	-24%	-23%	-22%
COc1ccccc1Cc1c(-c2ccco2)nc2ccc(Cl)cn12	?	-8%	16µM*	?	-96%	?
O=C(O)c1cccc(-c2nc3ccccc3[nH]2)c1	i	14µM*	-8%	-15%	-17%	-3%
Cc1ccc(Nc2nc(NCc3ccco3)nc3nccnc23)c(C)c1	.	.	2%	.	7%	.
COc1ccc(NC(=O)CN2C(=O)CSc3ccc(S(=O)(=O)N(C)C)cc32)cc1OC	i	2%	-8%	.	-22%	.
O=C(Cc1ccc(Cl)cc1)NO	.	.	.	7%	.	-6%
O=C(COC(=O)C12CC3CC(CC(O)(C3)C1)C2)NCc1ccco1	.	.	3%	.	1%	.
O=C(NCCN1Cc2ccccc2OC(c2ccccc2F)C1)c1cncs1 (stereo not drawn)	i	.	.	.	.	.
CCCCCCn1c(/C=C/c2ccccc2)nc2ccccc21	.	.	16µM*	.	-66%	.
O=C1CC(=C(c2ccccc2)c2ccccc2)C(=O)N1CCCCN1CCN(c2ccccc2)CC1	i	-28%	?	16µM*	-19%	18µM*
C#CCN1C=C(C(=O)OCC)C(C)N(Cc2ccccc2I)S1(=O)=O (stereo not drawn)	i	?	?	21µM*	-8%	?
Cc1nn(-c2cccc(C(F)(F)F)c2)c(Cl)c1/C=N/Nc1cccc(C(=O)O)c1	i	50%	1%	-17%	-54%	-10%
CCCCC(CC)CN=C(N)NC(N)=NCCCCCCN=C(N)NC(N)=NCC(CC)CCCC (stereo not drawn)	13µM*	10µM*	?	23µM*	11µM*	7.3µM*
O=C(NCc1ccc(F)cc1Cl)c1ccc(CSCc2ccccc2Cl)o1	.	.	13µM*	.	-32%	.
COc1cc(C(C[N+](=O)[O-])c2c(C)[nH]c3ccccc23)cc(OC)c1OC (stereo not drawn)	i	-19%	5%	-19%	-18%	-18%
COc1ccc(/C=N/Nc2cc(C)nc3ccc(Br)cc23)cc1	?	?	11µM*	21µM*	6.3µM*	7.3µM*
C[C@@H](CN1CC(=O)NC(=O)C1)N1CC(=O)NC(=O)C1	i	?	.	.	.	.
